15 molecules from PubChem BioAssay (EPA / NIEHS) can be followed below.

“And” between values parts separate entries of the source, which are not always exact repeats. Identical values can stand only once. More than one record can exist for a structure, and the calls need not agree. The source made the active and inactive calls. The calls were made as follows: active = hit-call score of the fitted dose curve at least 0.9, where 1 is the maximum; inactive = score below 0.9.

The first experiment in a line: CCTE_Shafer_MEA_dev_mutual_information_norm: CCTE's Neural Network Formation Assay for Mutual Information Normalization, Shafer Lab (AID 2284091).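 As to AC50: mutual information between electrodes summarised as area under curve across four recording days; potency is for a decrease in mutual information relative to DMSO.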
Conditions: not given
The method in brief:
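Shared information across electrodes, tracked on days 5, 7, 9 and 12 of network development and collapsed as trapezoidal area under the curve. Rat cortical cultures were treated continuously from plating, with treatment renewed at feeds on DIV 5 and 9; DMSO baseline, negative-direction fit.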
For the molecule `O=S1OCC2C(CO1)C1(Cl)C(Cl)=C(Cl)C2(Cl)C1(Cl)Cl` (stereo not drawn), the half-maximal activity concentration (AC50) was 7.83 µM (active).
The same measure, in the same setting: as for `CC[C@H](C)[C@H]1O[C@]2(C=C[C@@H]1C)C[C@@H]1C[C@@H](C/C=C(\C)[C@@H](O[C@H]3C[C@H](OC)[C@@H](O[C@H]4C[C@H](OC)[C@@H](O)[C@H](C)O4)[C@H](C)O3)[C@@H](C)/C=C/C=C3\CO[C@@H]4[C@H](O)C(C)=C[C@@H](C(=O)O1)[C@]34O)O2` (tested in a mixture with another compound), the figure is 2.68 nM (active) and 0.647 nM (active); as for `Oc1cc(Cl)ccc1Oc1ccc(Cl)cc1Cl`, 8.5 µM (active).
As to `O=S(=O)(O)C(F)(F)C(F)(F)C(F)(F)C(F)(F)C(F)(F)C(F)(F)C(F)(F)C(F)(F)F`, the AC50 was 25 µM (active) and the result was inactive.
For the molecule `COP(=S)(OC)Oc1ccc([N+](=O)[O-])cc1`, the outcome was inactive.
Same read-out and setting: as for `CCC(C)(C)C(=O)OC1=C(c2ccc(Cl)cc2Cl)C(=O)OC12CCCCC2`, the entry is “inactive”; as for `ClC1C(Cl)C(Cl)C(Cl)C(Cl)C1Cl` (stereo not drawn), “inactive”.
For `O=C(O)C(F)(F)C(F)(F)C(F)(F)C(F)(F)C(F)(F)C(F)(F)C(F)(F)F`, the call was inactive.
On the same count and under the same terms, as for `CC(C)N(C(=O)COc1nnc(C(F)(F)F)s1)c1ccc(F)cc1`, the entry is “inactive”.
Consider `CC1(c2ccc(Oc3ccccc3)cc2)OC(=O)N(Nc2ccccc2)C1=O` (stereo not drawn), for which the AC50 was 1.34 µM (active).
For `O=C(O)COc1ccc(Cl)cc1Cl`, the AC50 is 12.1 µM (active).
Consider `COP(=O)(OC)OC=C(Cl)Cl`, for which the concentration at half-maximal activity (AC50) was 0.378 µM (active) and the call was inactive.
As for `CC1(C)C(C=C(Cl)Cl)C1C(=O)OC(C#N)c1ccc(F)c(Oc2ccccc2)c1` (stereo not drawn), the AC50 is 268 nM (active) and 6.41 µM (active) and 2.77 µM (active).
In the case of `CNC(=O)CSP(=S)(OC)OC`, the AC50 is 50 µM (active) and the result was inactive.
`O=[N+]([O-])/N=C1\NCCN1Cc1ccc(Cl)nc1`: the molecule was classed as inactive.

The next experiment in a line: CCTE_Shafer_MEA_dev_correlation_coefficient_mean: CCTE's Neural Network Formation Assay for Mean Correlation Coefficient, Shafer Lab (AID 2284093).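 As to AC50: well mean pairwise spike train correlation integrated as AUC over recording days 5 to 12; potency fitted for loss of correlation relative to DMSO vehicle wells.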
Conditions: not given
The method in brief:
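Rat cortical cultures, 1.5 x 10^5 cells/well, dosed from day 0 for 12 days. Spontaneous spikes recorded DIV 5/7/9/12; electrode-pair correlation coefficients averaged, AUC taken. Fit in loss direction vs DMSO.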
On to `O=S1OCC2C(CO1)C1(Cl)C(Cl)=C(Cl)C2(Cl)C1(Cl)Cl` (stereo not drawn), for which the AC50 was 8.13 µM (active).
`CC[C@H](C)[C@H]1O[C@]2(C=C[C@@H]1C)C[C@@H]1C[C@@H](C/C=C(\C)[C@@H](O[C@H]3C[C@H](OC)[C@@H](O[C@H]4C[C@H](OC)[C@@H](O)[C@H](C)O4)[C@H](C)O3)[C@@H](C)/C=C/C=C3\CO[C@@H]4[C@H](O)C(C)=C[C@@H](C(=O)O1)[C@]34O)O2` (tested in a mixture with another compound): the AC50 is 89.5 nM (active) and 4.11 nM (active).
Same read-out and setting: as for `Oc1cc(Cl)ccc1Oc1ccc(Cl)cc1Cl`, the figure is 9.23 µM (active).
In the case of `O=S(=O)(O)C(F)(F)C(F)(F)C(F)(F)C(F)(F)C(F)(F)C(F)(F)C(F)(F)C(F)(F)F`, the AC50 was 68.6 µM (active) and the molecule was classed as inactive.
For the molecule `COP(=S)(OC)Oc1ccc([N+](=O)[O-])cc1`, the AC50 is 23 µM (active).
On to `CCC(C)(C)C(=O)OC1=C(c2ccc(Cl)cc2Cl)C(=O)OC12CCCCC2`, for which the call was inactive.
Regarding `ClC1C(Cl)C(Cl)C(Cl)C(Cl)C1Cl` (stereo not drawn), the molecule was classed as inactive.
Still for that read-out and setting: as for `O=C(O)C(F)(F)C(F)(F)C(F)(F)C(F)(F)C(F)(F)C(F)(F)C(F)(F)F`, the entry is “inactive”.
For the molecule `CC(C)N(C(=O)COc1nnc(C(F)(F)F)s1)c1ccc(F)cc1`, the half-maximal activity concentration (AC50) is 15 µM (active) and the outcome was inactive.
Regarding `CC1(c2ccc(Oc3ccccc3)cc2)OC(=O)N(Nc2ccccc2)C1=O` (stereo not drawn), the AC50 is 1.79 µM (active).
With `O=C(O)COc1ccc(Cl)cc1Cl`, the molecule was classed as inactive.
With `COP(=O)(OC)OC=C(Cl)Cl`, the AC50 is 0.656 µM (active) and the outcome was inactive.
`CC1(C)C(C=C(Cl)Cl)C1C(=O)OC(C#N)c1ccc(F)c(Oc2ccccc2)c1` (stereo not drawn): the AC50 is 1.06 µM (active) and 8.22 µM (active) and 7.24 µM (active).
On the same count and under the same terms, as for `CNC(=O)CSP(=S)(OC)OC`, the figure is 50 µM (active) and 15 µM (active).
Regarding `O=[N+]([O-])/N=C1\NCCN1Cc1ccc(Cl)nc1`, the outcome was inactive.

A short description of another experiment: UKN2_HCS_IMR90_neural_migration: University of Konstanz (UKN) Leist Lab Neural Crest Cell Migration Assay in human induced IMR90 Pluripotent Stem Cells (UKN2) (AID 2284204). The settings on record: actives raise or lower the signal. The method in brief:
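High-content imaging of calcein-AM and Hoechst stained cells quantifies migration into a stopper-defined gap after 24 h compound exposure. Neural crest cells from IMR90 iPSC migrated 24 h in EGF/FGF N2-S medium before dosing; DMSO baseline.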
Turning to `O=S1OCC2C(CO1)C1(Cl)C(Cl)=C(Cl)C2(Cl)C1(Cl)Cl` (stereo not drawn), the AC50 is 13.9 µM (active).
Same read-out and setting: as for `CC[C@H](C)[C@H]1O[C@]2(C=C[C@@H]1C)C[C@@H]1C[C@@H](C/C=C(\C)[C@@H](O[C@H]3C[C@H](OC)[C@@H](O[C@H]4C[C@H](OC)[C@@H](O)[C@H](C)O4)[C@H](C)O3)[C@@H](C)/C=C/C=C3\CO[C@@H]4[C@H](O)C(C)=C[C@@H](C(=O)O1)[C@]34O)O2` (tested in a mixture with another compound), the figure is 3.78 µM (active).
For `O=S(=O)(O)C(F)(F)C(F)(F)C(F)(F)C(F)(F)C(F)(F)C(F)(F)C(F)(F)C(F)(F)F`, the concentration at half-maximal activity (AC50) is 114 µM (active) and the outcome was inactive.
Turning to `ClC1C(Cl)C(Cl)C(Cl)C(Cl)C1Cl` (stereo not drawn), the molecule was called inactive.
For `O=C(O)C(F)(F)C(F)(F)C(F)(F)C(F)(F)C(F)(F)C(F)(F)C(F)(F)F`, the outcome was inactive.
On the same count and under the same terms, as for `CC(C)N(C(=O)COc1nnc(C(F)(F)F)s1)c1ccc(F)cc1`, the entry is “inactive”.
For `CC1(c2ccc(Oc3ccccc3)cc2)OC(=O)N(Nc2ccccc2)C1=O` (stereo not drawn), the result was inactive.
On the same count and under the same terms, as for `O=C(O)COc1ccc(Cl)cc1Cl`, the entry is “inactive”.
The same measure, in the same setting: as for `COP(=O)(OC)OC=C(Cl)Cl`, the entry is “inactive”.
On the same count and under the same terms, as for `CC1(C)C(C=C(Cl)Cl)C1C(=O)OC(C#N)c1ccc(F)c(Oc2ccccc2)c1` (stereo not drawn), the entry is “inactive”; as for `O=[N+]([O-])/N=C1\NCCN1Cc1ccc(Cl)nc1`, “inactive”.

By AC50 is commonly meant the midpoint of the concentration-response curve, whichever way the signal moves.
